Results from the supplement of paper PMC10981050.
Several values for one entry are separate records, joined by “and”; a condition that tells them apart may be missing. Equal values may be shown once. Where a name gives a salt, the structure may show the parent alone.

Columns and labels:
Assay in all cases: cell viability relative to vehicle control; higher = less cytotoxic
Settings in all cases: 10 µM
K562 = tested on: K562
How it was run: (§1)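 Screening covered the Selleck bioactive, kinase and epigenetic probe libraries, less identity-inconsistent compounds, on CRISPR-edited mutant clones and isogenic wild-type clones of four leukaemia lines. Cells, at 2000 per well in 50 µL medium, received a single 10 µM acoustically dispensed dose. After 48 h the supernatant was removed and CellTiter-Glo luminescence was read. Viability was analysed in Genedata Screener as percent of the on-plate vehicle control.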

MARIMO = tested on: MARIMO
How it was run: as §1

MOLM14 = tested on: MOLM14
How it was run: as §1

OCI-AML2 = tested on: OCI-AML2
How it was run: as §1

SMILES | cell viability (K562; SRSF2 genotype: SRSF2 P95H/wt) | cell viability (K562; SRSF2 genotype: SRSF2 wt/wt) | cell viability (MARIMO; SRSF2 genotype: SRSF2 P95H/wt) | cell viability (MARIMO; SRSF2 genotype: SRSF2 wt/wt) | cell viability (MOLM14; SRSF2 genotype: SRSF2 P95H/wt) | cell viability (MOLM14; SRSF2 genotype: SRSF2 wt/wt) | cell viability (OCI-AML2; SRSF2 genotype: P95H/wt) | cell viability (OCI-AML2; SRSF2 genotype: wt/wt)
CC[C@H]1CN2CC[C@H]1C[C@H]2[C@H](O)c1ccnc2ccc(OC)cc12 [Hydroquinine] | 102% and 101% | 103% | 97.5% | 111% | 87.8% | 106% | 100% | 110%
CCN(CC)C(=O)c1ccc(C2=CC3(CCNCC3)Oc3cccc(O)c32)cc1 | 93.6% and 101% | 92.9% | 88.9% | 98.2% | 97.5% | 93.4% | 97.3% | 89%
c1csc(-c2ccc(-c3cccs3)s2)c1 [2,2':5',2''-Terthiophene] | 95.8% and 89.3% | 97.1% | 88.1% | 100% | 91.7% | 98.7% | 84.6% | 85.4%
CNCC(O)c1ccc(O)cc1 (stereo unspecified) [Synephrine HCl] | 102% and 114% | 108% | 110% | 99.8% | 104% | 111% | 108% | 101%
Cc1cc(C(C#N)c2ccc(Cl)cc2)c(Cl)cc1NC(=O)c1cc(I)cc(I)c1O (stereo unspecified) [Closantel] | 95% and 92.2% | 92.3% | 102% | 108% | 99% | 100% | 92.4% | 110%
CC[C@]12C=CCN3CC[C@]4(C(=C(C(=O)OC)C1)Nc1ccccc14)[C@@H]32 [Tabersonine] | 17.7% and 27% | 30.1% | 19.1% | 18.7% | 11.3% | 4.06% | 7.01% | 14.7%
O=c1ccc2ccc3occc3c2o1 [Isopsoralen] | 105% and 98.7% | 105% | 100% | 101% | 108% | 110% | 103% | 97%
N#C[C@H](O[C@@H]1O[C@H](CO[C@@H]2O[C@H](CO)[C@@H](O)[C@H](O)[C@H]2O)[C@@H](O)[C@H](O)[C@H]1O)c1ccccc1 [Amygdalin] | 104% and 107% | 102% | 104% | 107% | 106% | 108% | 107% | 95.3%
COc1cc2c(cc1O)C[C@H]1c3c(cc(O)c(OC)c3-2)CCN1C [Boldine] | 99.6% and 100% | 99% | 94.1% | 88.6% | 96.5% | 101% | 95.3% | 91%
C[C@]12CC[C@H]3[C@@H](CCC4=CC(=O)C=C[C@@]43C)[C@@H]1CC[C@@H]2O [Boldenone] | 99.7% and 103% | 110% | 101% | 104% | 105% | 110% | 113% | 111%
COc1ccc2c(c1OC)CN1CCc3cc4c(cc3C1C2)OCO4 (stereo unspecified) [Tetrahydroberberine] | 86.9% and 87% | 81.9% | 69.8% | 85% | 81.2% | 86.6% | 73% | 72.8%
CCCN1CCO[C@@H]2c3cc(O)ccc3OC[C@H]21 | 98% and 95.8% | 92.6% | 97.5% | 97% | 104% | 101% | 96.5% | 93.2%
CN1C2CC(OC(=O)C(CO)c3ccccc3)CC1C(O)C2 (stereo unspecified) [Raceanisodamine] | 107% and 103% | 107% | 99% | 111% | 100% | 107% | 99.6% | 104%
OC1CC2CCC(C1)N2 (stereo unspecified) [Nortropine Hydrochloride] | 101% and 98.7% | 101% | 102% | 107% | 97.2% | 102% | 105% | 94.8%
O=c1ccc2c(O)c3ccoc3cc2o1 [Bergaptol] | 108% and 106% | 116% | 105% | 95.6% | 113% | 107% | 106% | 97.5%
O=P1(NCCCl)OCCCN1CCCl (stereo unspecified) [Ifosfamide] | 98.8% and 105% | 104% | 105% | 100% | 104% | 101% | 111% | 98%
CC1=C[C@H]2Cc3[nH]c(=O)ccc3[C@]3(C1)NCCC[C@H]23 [Huperzine B] | 110% and 97% | 113% | 109% | 103% | 113% | 108% | 105% | 94.8%
CCOc1ccccc1-n1c(C(C)N2CCN(C(=O)COc3ccc(Cl)cc3)CC2)nc2ccccc2c1=O (stereo unspecified) [Erastin] | – | 63% | 21.1% | 38.8% | 6.91% | 3.65% | 0.65% | 12.4%
CN(C)CCc1ccc(O)cc1 [Hordenine] | 104% and 106% | 103% | 108% | 106% | 101% | 109% | 107% | 94.8%
